Laboratory results: PubChem BioAssay (Tox21)
Results filed as inconclusive are left out. Unmarked numbers belong to inactive results. The source made the active and inactive calls. Calls come from the whole dose curve; as a rule, active = well fitted inhibition curve with a large enough effect in the repeat runs; inconclusive = weak or mixed curves; inactive = no such curve, though single readings can be large or run the other way.

Experiment: qHTS assay to identify small molecule antagonists of the thyroid receptor (TR) signaling pathway (AID 743065); note: nearly all actives have a fitted effect of over 55% in size
Conditions: GH3.TRE-Luc, T3-stimulated luciferase inhibition, 23.5 h; series mostly up to 70.3 µM; activity, negative = inhibition: at the top concentration
How it was run: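 GH3.TRE-Luc rat pituitary cells (two TREs driving luciferase) were dosed with compound, then stimulated with 1 nM T3 (final) for 23.5 h at 37 C. ONE-Glo luminescence was the read-out, with CellTiter-Fluor fluorescence as the cytotoxicity counter-screen.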
% is set by controls: 0 for no effect and ±100 for the full control effect; potency is the fitted concentration of half-maximal effect.

Structure (SMILES) | activity, negative = inhibition | Potency
COc1ccc2c(c1)c1c3n2CCN(C)C3=NCC1 | -29.1% | –
Cc1ccc(C)c([N+](=O)[O-])c1 | -0.127% | –
O=C(O)CNC(=O)CNC(=O)CNC(=O)CSC(=O)c1ccccc1 | 1.25% | –
OCC(O)CN1CCN(c2ccccc2)CC1 (stereo unspecified) | 14% | –
OCCN1CCOCC1 | 1.78% | –
CCC(C)C(C)=O (stereo unspecified) | 12.5% | –
Cc1ccnc(N)c1 | -1.17% | –
CCCCOC(=O)[C@H](C)O | 12.9% | –
O=C(NCN1CCOCC1)c1cnccn1 | 2.93% | –
COC(=O)CCCCC(=O)O | -8.81% | –
C=C(C)[C@@H]1CC=C(C)C(=O)C1 | 0.177% | –
COC(=O)c1ccccc1C(=O)O | -4.58% | –
c1ccc(-c2nn[nH]n2)cc1 | 11.8% | –
N[C@@H](Cc1ccc(O)cc1)C(=O)O | 4.2% | –
O=Cc1ccccc1Cl | -1.75% | –
OCC1(CO)COCOC1 | 18.2% | –

Structure (SMILES) | activity, negative = inhibition | Potency
C=CCSSCCC | 7.94% | –
COc1cc2c(cc1OC)C(=O)C(CC1CCN(Cc3ccccc3)CC1)C2 (stereo unspecified) | – | 26.6 µM (active)
CC(C)c1ccc(C=O)cc1 | 10.1% | –
CC(=O)CC(=O)OC(C)(C)C | 24.1% | –
O=C(O)CONC(=O)c1ccccc1 | -3.95% | –
CCCCCCCCCCCCCBr | 14.5% | –
CC1CC(=O)CC(C)(C)C1 (stereo unspecified) | 10.6% | –
c1ccc2cnccc2c1 | 0.716% | –
ONc1ccccc1 | -14.6% [at 95 µM] | –
O=C(Cl)c1ccccc1[N+](=O)[O-] | 14.7% [at 95 µM] | –
Cn1c(=O)c2[nH]c(Br)nc2n(C)c1=O | – | 26.6 µM (active)
CCCC(=O)OCCC(C)CCC=C(C)C (stereo unspecified) | -8.25% | –
C=C(C)c1cccc(C(C)(C)N=C=O)c1 | 3.43% | –
O=C[O][Al]([O]C=O)[O]C=O | 4.16% | –
CN1CCOC(c2ccccc2)c2ccccc2C1 (stereo unspecified) | -7.14% [at 32.5 µM] | –
